According to article PMC7862700, “An all-to-all approach to the identification of sequence-specific readers for epigenetic DNA modifications on cytosine”:

Assays:
Assay in all cases: DAPPL (digital affinity profiling via proximity ligation, sequencing); 10 mM Tris-HCl pH 7.5, 50 mM NaCl, 1 mM DTT, 4% glycerol, room temperature, 30 min; GST-TFs on glutathione beads, 16-mer random dsDNA library, 0.1% formaldehyde crosslink after washing; high values mean tight binding
Conditions in all cases: protein: recombinant; tags: N-terminal GST; dsDNA, one strand shown
FEV = biological target: T1, FEV (Homo sapiens, UniProt Q99581 1-238)
T1 sequence: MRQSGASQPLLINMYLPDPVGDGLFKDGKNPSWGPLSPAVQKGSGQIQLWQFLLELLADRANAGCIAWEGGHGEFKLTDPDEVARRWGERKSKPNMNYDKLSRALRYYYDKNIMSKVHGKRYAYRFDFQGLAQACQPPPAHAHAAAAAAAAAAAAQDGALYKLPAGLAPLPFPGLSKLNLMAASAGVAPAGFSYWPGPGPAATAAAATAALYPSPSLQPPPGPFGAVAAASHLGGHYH
In short: (§1)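 Yeast served to express human transcription factors as GST fusions, which were then captured on glutathione beads and labelled with DNA barcodes. Pooled with a tag-only sample, they were incubated with 200 nmole of a 16-mer random double-stranded DNA library for 30 min at room temperature in Tris/NaCl/DTT/glycerol buffer, washed, crosslinked with 0.1% formaldehyde, ligated by proximity, amplified by PCR and sequenced. Dividing each hexamer's read frequency for a factor by its frequency for the tag-only sample gives the binding signal.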

ETV5 = ETV5 (Homo sapiens, UniProt P41161 1-510)
In short: as §1

SPIC = biological target: T2, SPIC (Homo sapiens, UniProt Q8N5J4 1-248)
T2 sequence: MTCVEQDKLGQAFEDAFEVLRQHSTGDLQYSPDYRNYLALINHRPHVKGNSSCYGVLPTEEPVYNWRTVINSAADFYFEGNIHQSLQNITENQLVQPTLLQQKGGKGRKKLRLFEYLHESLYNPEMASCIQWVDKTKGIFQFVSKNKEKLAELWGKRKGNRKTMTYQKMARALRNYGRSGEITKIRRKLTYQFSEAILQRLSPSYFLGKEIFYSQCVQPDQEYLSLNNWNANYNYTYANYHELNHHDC
In short: as §1

ELF4 = ELF4 (Homo sapiens, UniProt Q99607 1-663)
In short: as §1

ELK4 = biological target: T3, ELK4 (Homo sapiens, UniProt P28324-2 1-405)
T3 sequence: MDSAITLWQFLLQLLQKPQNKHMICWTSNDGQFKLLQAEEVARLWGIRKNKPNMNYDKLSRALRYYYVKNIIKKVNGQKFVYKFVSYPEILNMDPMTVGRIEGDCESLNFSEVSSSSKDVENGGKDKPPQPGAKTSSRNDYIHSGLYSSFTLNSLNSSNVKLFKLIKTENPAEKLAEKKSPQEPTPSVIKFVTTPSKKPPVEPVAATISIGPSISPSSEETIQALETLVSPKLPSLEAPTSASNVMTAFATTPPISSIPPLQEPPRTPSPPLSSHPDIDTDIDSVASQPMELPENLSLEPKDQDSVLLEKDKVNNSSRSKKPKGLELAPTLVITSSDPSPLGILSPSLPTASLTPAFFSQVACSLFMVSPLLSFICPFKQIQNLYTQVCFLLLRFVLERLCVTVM
In short: as §1

ETV2 = biological target: T4, ETV2 (Homo sapiens, UniProt O00321 1-342)
T4 sequence: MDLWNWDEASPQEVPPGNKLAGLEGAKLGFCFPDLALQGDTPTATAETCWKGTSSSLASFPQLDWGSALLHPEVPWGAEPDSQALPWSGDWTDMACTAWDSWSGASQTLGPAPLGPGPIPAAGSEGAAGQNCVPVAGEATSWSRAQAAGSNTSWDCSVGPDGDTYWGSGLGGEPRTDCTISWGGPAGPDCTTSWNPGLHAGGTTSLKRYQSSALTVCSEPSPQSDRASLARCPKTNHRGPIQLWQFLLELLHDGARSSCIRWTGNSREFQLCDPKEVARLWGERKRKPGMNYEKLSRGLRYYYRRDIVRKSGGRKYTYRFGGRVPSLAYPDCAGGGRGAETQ
In short: as §1

ELF3 = biological target: T5, ELF3 (Homo sapiens, UniProt P78545 1-371)
T5 sequence: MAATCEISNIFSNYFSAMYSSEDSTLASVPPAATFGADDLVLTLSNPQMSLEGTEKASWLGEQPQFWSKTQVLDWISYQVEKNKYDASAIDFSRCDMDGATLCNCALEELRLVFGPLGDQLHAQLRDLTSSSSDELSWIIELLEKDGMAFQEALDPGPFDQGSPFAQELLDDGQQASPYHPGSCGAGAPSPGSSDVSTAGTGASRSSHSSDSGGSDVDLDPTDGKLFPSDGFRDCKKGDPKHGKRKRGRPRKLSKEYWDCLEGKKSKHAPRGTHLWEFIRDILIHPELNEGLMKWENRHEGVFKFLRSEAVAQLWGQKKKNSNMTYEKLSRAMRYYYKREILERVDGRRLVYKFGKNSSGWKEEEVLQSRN
In short: as §1

ETV1 = ETV1 (Homo sapiens, UniProt P50549 1-477)
In short: as §1

ERF = biological target: T6, ERF (Homo sapiens, UniProt P50548 1-548)
T6 sequence: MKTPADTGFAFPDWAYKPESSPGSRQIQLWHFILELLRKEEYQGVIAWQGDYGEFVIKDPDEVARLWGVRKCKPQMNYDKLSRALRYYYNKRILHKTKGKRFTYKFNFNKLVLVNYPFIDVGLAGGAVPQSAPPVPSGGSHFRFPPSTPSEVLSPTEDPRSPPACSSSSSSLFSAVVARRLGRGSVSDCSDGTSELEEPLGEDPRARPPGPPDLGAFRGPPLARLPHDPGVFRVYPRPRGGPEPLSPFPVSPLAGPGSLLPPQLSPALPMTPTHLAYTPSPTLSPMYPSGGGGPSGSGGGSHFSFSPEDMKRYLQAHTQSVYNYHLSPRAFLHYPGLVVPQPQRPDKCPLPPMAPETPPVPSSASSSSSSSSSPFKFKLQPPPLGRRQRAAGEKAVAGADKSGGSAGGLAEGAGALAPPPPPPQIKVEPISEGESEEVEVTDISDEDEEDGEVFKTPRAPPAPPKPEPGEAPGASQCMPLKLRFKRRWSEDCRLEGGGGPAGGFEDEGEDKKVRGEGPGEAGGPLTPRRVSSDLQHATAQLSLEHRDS
In short: as §1

ETV3L = biological target: T7, ETV3L (Homo sapiens, UniProt Q6ZN32 1-361)
T7 sequence: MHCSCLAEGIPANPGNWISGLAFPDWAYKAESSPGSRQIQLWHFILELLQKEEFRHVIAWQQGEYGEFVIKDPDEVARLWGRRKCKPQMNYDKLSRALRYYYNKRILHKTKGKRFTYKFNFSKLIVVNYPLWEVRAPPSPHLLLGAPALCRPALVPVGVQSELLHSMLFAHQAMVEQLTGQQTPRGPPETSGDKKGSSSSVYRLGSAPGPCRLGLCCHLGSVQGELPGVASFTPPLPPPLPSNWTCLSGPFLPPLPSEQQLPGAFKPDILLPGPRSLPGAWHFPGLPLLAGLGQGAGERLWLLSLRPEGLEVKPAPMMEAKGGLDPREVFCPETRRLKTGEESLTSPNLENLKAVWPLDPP
In short: as §1

ETS2 = biological target: T8, ETS2 (Homo sapiens, UniProt P15036 1-469)
T8 sequence: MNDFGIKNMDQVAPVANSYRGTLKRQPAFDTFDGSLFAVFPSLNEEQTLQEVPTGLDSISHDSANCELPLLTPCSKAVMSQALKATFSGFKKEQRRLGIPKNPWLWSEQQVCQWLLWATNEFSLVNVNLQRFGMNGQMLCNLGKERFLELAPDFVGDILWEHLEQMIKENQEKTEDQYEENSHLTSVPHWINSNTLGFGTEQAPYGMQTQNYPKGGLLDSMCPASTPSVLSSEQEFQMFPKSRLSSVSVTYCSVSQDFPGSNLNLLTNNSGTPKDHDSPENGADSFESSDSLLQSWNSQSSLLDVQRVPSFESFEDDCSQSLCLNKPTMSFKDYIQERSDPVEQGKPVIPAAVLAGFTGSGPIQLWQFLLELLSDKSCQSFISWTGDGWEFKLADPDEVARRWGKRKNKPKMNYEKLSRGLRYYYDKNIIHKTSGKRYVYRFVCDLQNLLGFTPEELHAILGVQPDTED
In short: as §1

SPDEF = biological target: T9, SPDEF (Homo sapiens, UniProt O95238 1-335)
T9 sequence: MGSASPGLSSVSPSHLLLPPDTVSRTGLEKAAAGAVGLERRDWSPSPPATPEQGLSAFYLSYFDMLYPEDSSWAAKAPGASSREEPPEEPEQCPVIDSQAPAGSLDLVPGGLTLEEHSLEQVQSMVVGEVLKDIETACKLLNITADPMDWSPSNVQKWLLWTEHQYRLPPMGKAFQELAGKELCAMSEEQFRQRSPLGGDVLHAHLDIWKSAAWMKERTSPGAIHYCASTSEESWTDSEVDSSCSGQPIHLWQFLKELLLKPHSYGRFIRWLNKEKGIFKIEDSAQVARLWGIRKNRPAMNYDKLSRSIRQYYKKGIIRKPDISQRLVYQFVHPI
In short: as §1

ETV7 = biological target: T10, ETV7 (Homo sapiens, UniProt Q9Y603 1-341)
T10 sequence: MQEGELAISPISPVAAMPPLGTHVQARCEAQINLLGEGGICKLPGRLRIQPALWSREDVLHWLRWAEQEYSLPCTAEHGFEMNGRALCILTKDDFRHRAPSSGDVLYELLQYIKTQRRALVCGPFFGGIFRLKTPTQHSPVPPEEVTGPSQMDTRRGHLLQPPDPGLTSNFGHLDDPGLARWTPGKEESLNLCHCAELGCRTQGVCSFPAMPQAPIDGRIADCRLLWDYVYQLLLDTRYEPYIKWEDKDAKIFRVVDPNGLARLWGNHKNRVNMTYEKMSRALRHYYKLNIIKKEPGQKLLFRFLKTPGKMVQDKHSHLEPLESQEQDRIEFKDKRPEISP
In short: as §1

ELF5 = biological target: T11, ELF5 (Homo sapiens, UniProt Q9UKW6-2 1-255)
T11 sequence: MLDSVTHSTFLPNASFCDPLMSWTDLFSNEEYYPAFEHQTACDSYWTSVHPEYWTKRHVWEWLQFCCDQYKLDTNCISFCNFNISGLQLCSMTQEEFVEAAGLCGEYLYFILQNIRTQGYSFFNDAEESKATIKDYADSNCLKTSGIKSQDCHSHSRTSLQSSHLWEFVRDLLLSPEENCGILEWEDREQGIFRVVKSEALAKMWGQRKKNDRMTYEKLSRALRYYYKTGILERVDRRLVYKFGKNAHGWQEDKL
In short: as §1

ETV3 = biological target: T12, ETV3 (Homo sapiens, UniProt P41162-2 1-143)
T12 sequence: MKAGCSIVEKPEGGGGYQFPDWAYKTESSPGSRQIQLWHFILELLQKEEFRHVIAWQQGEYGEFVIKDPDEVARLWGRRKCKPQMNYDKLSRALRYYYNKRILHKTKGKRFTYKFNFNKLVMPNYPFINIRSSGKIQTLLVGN
In short: as §1

ETV6 = ETV6 (Homo sapiens, UniProt P41212 1-452)
In short: as §1

ETV1, sequence (P50549 whole entry): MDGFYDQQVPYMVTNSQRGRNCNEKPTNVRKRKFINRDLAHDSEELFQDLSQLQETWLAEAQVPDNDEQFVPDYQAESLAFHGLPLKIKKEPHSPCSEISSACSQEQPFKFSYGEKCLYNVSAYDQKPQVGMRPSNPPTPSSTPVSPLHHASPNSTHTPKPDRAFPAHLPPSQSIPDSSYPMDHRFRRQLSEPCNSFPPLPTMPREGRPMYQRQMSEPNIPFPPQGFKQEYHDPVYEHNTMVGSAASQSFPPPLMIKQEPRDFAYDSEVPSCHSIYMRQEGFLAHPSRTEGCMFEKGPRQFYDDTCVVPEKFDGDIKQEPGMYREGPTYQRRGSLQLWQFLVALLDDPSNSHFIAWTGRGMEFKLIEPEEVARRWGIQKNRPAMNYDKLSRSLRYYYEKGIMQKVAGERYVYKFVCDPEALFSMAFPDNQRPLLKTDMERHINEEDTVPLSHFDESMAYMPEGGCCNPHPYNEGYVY
ETV6, sequence (P41212 whole entry): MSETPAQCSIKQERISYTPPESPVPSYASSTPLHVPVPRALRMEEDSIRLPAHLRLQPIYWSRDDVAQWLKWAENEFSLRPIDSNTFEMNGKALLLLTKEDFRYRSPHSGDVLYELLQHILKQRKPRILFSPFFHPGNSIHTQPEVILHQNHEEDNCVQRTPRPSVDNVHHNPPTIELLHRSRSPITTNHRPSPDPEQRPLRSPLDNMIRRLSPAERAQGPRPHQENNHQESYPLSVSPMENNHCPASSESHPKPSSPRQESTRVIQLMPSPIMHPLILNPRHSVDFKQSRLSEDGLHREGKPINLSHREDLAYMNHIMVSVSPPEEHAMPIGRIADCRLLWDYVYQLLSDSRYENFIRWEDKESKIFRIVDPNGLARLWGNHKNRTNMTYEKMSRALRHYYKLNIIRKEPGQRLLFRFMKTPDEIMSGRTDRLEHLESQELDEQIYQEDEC
ETV5, sequence (P41161 whole entry): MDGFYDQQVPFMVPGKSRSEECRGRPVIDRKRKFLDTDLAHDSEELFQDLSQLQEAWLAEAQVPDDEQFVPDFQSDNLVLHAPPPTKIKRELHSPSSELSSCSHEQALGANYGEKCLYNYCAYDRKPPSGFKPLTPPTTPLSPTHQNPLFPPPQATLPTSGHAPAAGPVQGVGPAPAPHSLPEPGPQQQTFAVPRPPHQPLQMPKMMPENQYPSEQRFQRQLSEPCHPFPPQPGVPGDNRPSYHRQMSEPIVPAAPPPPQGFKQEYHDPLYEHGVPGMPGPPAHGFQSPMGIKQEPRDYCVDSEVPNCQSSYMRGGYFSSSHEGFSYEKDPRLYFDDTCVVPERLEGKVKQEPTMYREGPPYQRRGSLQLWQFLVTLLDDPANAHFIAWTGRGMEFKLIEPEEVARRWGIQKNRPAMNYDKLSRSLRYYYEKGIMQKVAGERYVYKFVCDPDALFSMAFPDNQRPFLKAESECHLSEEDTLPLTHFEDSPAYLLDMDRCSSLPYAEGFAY
ELF4, sequence (Q99607 whole entry): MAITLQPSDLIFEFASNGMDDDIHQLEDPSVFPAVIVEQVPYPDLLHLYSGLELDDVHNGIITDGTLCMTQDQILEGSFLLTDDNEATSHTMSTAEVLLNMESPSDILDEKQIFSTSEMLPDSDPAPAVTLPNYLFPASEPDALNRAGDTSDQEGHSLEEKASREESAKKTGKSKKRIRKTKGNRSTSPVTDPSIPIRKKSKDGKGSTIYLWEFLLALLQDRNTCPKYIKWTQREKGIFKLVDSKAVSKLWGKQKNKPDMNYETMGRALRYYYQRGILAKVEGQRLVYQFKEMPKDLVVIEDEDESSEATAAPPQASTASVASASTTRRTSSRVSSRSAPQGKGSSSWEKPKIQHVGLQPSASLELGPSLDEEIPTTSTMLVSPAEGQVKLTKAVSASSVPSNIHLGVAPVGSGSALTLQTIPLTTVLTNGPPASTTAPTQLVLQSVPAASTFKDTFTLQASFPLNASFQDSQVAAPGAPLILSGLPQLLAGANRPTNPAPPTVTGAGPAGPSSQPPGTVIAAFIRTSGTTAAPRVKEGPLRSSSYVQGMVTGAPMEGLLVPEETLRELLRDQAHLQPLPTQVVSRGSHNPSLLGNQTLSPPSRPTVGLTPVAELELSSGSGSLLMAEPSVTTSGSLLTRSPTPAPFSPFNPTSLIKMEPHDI

Sequence | binding signal (FEV) | binding signal (ETV5) | binding signal (SPIC) | binding signal (ELF4) | binding signal (ELK4) | binding signal (ETV2) | binding signal (ELF3) | binding signal (ETV1) | binding signal (ERF) | binding signal (ETV3L) | binding signal (ETS2) | binding signal (SPDEF) | binding signal (ETV7) | binding signal (ELF5) | binding signal (ETV3) | binding signal (ETV6)
GTAGCA | 1.07 fold enrichment (6-mer frequency, TF over GST control) | 1.13 fold enrichment (6-mer frequency, TF over GST control) | 1.16 fold enrichment (6-mer frequency, TF over GST control) | 1.07 fold enrichment (6-mer frequency, TF over GST control) | 1.06 fold enrichment (6-mer frequency, TF over GST control) | 1.11 fold enrichment (6-mer frequency, TF over GST control) | 1.01 fold enrichment (6-mer frequency, TF over GST control) | 1.11 fold enrichment (6-mer frequency, TF over GST control) | 1.22 fold enrichment (6-mer frequency, TF over GST control) | 1.04 fold enrichment (6-mer frequency, TF over GST control) | 1.02 fold enrichment (6-mer frequency, TF over GST control) | 1.08 fold enrichment (6-mer frequency, TF over GST control) | 1.06 fold enrichment (6-mer frequency, TF over GST control) | 1.1 fold enrichment (6-mer frequency, TF over GST control) | 1.05 fold enrichment (6-mer frequency, TF over GST control) | 1.03 fold enrichment (6-mer frequency, TF over GST control)
CAACAT | 1.21 fold enrichment (6-mer frequency, TF over GST control) | 1.21 fold enrichment (6-mer frequency, TF over GST control) | 1.05 fold enrichment (6-mer frequency, TF over GST control) | 1.19 fold enrichment (6-mer frequency, TF over GST control) | 1.23 fold enrichment (6-mer frequency, TF over GST control) | 1.19 fold enrichment (6-mer frequency, TF over GST control) | 1.2 fold enrichment (6-mer frequency, TF over GST control) | 1.13 fold enrichment (6-mer frequency, TF over GST control) | 1.23 fold enrichment (6-mer frequency, TF over GST control) | 1.2 fold enrichment (6-mer frequency, TF over GST control) | 1.17 fold enrichment (6-mer frequency, TF over GST control) | 1.17 fold enrichment (6-mer frequency, TF over GST control) | 1.08 fold enrichment (6-mer frequency, TF over GST control) | 1.16 fold enrichment (6-mer frequency, TF over GST control) | 1.22 fold enrichment (6-mer frequency, TF over GST control) | 1.09 fold enrichment (6-mer frequency, TF over GST control)
